Laboratory results from PubChem BioAssay (Tox21).
Records with an inconclusive call do not appear. Calls of active or inactive are those of the source. Unless noted, calls come from the whole dose curve; as a rule, active = well fitted curve in the direction sought with a large enough effect in the repeat runs; inconclusive = weak or mixed curves; inactive = no such curve, though single readings can be large; an effect the other way counts as inactive or inconclusive.

How the values were obtained:
[1] = qHTS assay for small molecule agonists of the p53 signaling pathway (AID 651631; calls by dose curve; note: nearly all actives have a fitted effect of over 15% in size)
Procedure, shortened: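 Agonist mode screen using a stably integrated beta-lactamase gene under p53 response elements in HCT-116 cells. Compound exposure lasts 16 h at 37 °C; fluorescence intensity is measured following 2 h FRET substrate loading.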

[2] = qHTS assay for small molecule agonists of the p53 signaling pathway - cell viability (AID 651633; calls by dose curve;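 note: p53RE-bla HCT reporter cells with a stable beta-lactamase p53 reporter; nearly all actives have a fitted effect of over 30% in size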)
Procedure, shortened: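 p53RE-bla cells, seeded at 4,000 per well and rested 5 h at 37 C/5% CO2, received compounds in DMSO for 16 h at 37 C. CellTiter-Glo was then added, and luminescence was read after 30 min at room temperature to gauge cytotoxicity.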

[3] = qHTS assay for small molecule disruptors of the mitochondrial membrane potential - cell viability (AID 720634; calls by dose curve;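 note: human HepG2 liver cancer cells; nearly all actives have a fitted effect of over 20% in size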)
Procedure, shortened: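 HepG2 cells, 2,000 per well, attached overnight, then treated 1 hr at 37 C, 5% CO2. Viability read as ATP by CellTiter-Glo luminescence after 30 min at room temperature. Read in the same wells as the m-MPI membrane-potential dye assay.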

[4] = qHTS assay to test for compound auto fluorescence at 590 nm (red) in HepG2 cells (AID 720674)
Procedure, shortened: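 Compound auto-fluorescence is scored relative to Rose Bengal sodium, measured at 540/590 nm in live HepG2 cultures after 1 hr compound contact (37 C, 5% CO2).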

[5] = qHTS assay to test for compound auto fluorescence at 535 nm (green) in HepG2 cells (AID 720675)
[6] = qHTS assay to test for compound auto fluorescence at 460 nm (blue) in HEK293 cells (AID 720678)
Procedure, shortened: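 Auto fluorescence in the blue band was quantified as triamterene equivalency. HEK293 cells were seeded at 2,000/well, dosed after a 4-5 hr attachment, and kept overnight at 37C before the 405/460 nm reading.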

[7] = qHTS assay to test for compound auto fluorescence at 590 nm (red) in HEK293 cells (AID 720679)
Procedure, shortened: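 Autofluorescence equivalency to Rose Bengal sodium, 540/590nm, in HEK293 cells exposed overnight to 23 nL compound per well.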

[8] = qHTS assay to test for compound auto fluorescence at 535 nm (green) in HEK293 cells (AID 720680)
[9] = qHTS assay to test for compound auto fluorescence at 460 nm (blue) in HEK293 cell free culture (AID 720681)
Procedure, shortened: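 Test compounds were pinned into cell-free culture medium (DMEM with 10% FBS) and fluorescence was read directly at Ex/Em 405/460 nm. Signals were expressed as fluorescence equivalents of triamterene, with DMSO vehicle as control.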

[10] = qHTS assay to test for compound auto fluorescence at 535 nm (green) in HEK293 cell free culture (AID 720682)
Procedure, shortened: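 No cells present: wells hold DMEM supplemented with 10% FBS, into which compound or vehicle is pinned. Green emission is then recorded (485 nm excitation, 535 nm emission) and scaled to fluorescein.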

[11] = qHTS assay to test for compound auto fluorescence at 590 nm (red) in HEK293 cell free culture (AID 720683)
Procedure, shortened: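 Tox21 10K library compounds were pinned into cell-free DMEM with 10% FBS and fluorescence was read at excitation 540 nm. Activity is expressed as Rose Bengal sodium equivalency.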

[12] = qHTS assay to test for compound auto fluorescence at 590 nm (red) in HepG2 cell free culture (AID 720684)
Procedure, shortened: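 Red fluorescence (540 nm excitation, 590 nm emission) was measured after compound transfer into cell-free MEM supplemented with 10% FBS. Values are equivalencies against Rose Bengal sodium.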

[13] = qHTS assay to test for compound auto fluorescence at 460 nm (blue) in HepG2 cell free culture (AID 720685)
Procedure, shortened: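 Compound (23 nL) or DMSO pinned into cell-free MEM with 10% FBS; blue fluorescence read at 405/460 nm excitation/emission, expressed as auto-fluorescence equivalency to triamterene.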

[14] = qHTS assay to test for compound auto fluorescence at 535 nm (green) in HepG2 cell free culture (AID 720686)
[15] = qHTS assay to test for compound auto fluorescence at 460 nm (blue) in HepG2 cells (AID 720687)
Procedure, shortened: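 Cells (2,000/well in MEM with 10% FBS) attached overnight at 37 C, then were exposed to compound or DMSO for 1 hr at 37 C, 5% CO2. Fluorescence read at Ex/Em 405/460 nm, expressed as triamterene-equivalent signal.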

[16] = biological target: Glucocorticoid receptor (Homo sapiens) (UniProt P04150); experiment: qHTS assay to identify small molecule agonists of the glucocorticoid receptor (GR) signaling pathway (AID 720691; active = well fitted activation curve with a large enough effect in the signal ratio in the repeat runs, not every such curve was filed as active; the % refers to the signal ratio); conditions: GR-bla HeLa, beta-lactamase reporter ratio, 18 h; activation: at 62.4 µM (top of the series)
Glucocorticoid receptor (Homo sapiens), sequence (P04150 whole entry, looked up): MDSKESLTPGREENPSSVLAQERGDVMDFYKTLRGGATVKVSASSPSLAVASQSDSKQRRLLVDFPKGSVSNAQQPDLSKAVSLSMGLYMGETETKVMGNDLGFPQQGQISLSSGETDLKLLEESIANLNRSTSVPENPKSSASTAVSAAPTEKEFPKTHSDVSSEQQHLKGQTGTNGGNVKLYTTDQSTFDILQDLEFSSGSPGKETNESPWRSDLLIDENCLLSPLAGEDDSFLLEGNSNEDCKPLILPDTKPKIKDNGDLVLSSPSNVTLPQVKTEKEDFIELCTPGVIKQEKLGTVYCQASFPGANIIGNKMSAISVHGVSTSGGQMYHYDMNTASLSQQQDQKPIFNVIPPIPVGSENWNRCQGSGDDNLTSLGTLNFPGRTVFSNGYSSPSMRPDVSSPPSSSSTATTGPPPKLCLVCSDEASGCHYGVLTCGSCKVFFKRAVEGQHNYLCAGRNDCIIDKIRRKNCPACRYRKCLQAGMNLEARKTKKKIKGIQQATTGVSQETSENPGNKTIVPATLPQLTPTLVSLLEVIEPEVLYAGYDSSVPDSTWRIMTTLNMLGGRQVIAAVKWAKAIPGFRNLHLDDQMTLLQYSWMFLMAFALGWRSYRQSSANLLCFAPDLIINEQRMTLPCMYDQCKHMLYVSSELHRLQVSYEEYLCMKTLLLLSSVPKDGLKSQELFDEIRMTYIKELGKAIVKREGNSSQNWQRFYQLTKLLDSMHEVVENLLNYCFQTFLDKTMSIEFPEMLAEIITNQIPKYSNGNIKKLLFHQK
Procedure, shortened: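 GR-bla HeLa cells carrying a GRE-driven beta-lactamase reporter, exposed to compounds for 18 h at 37 C. Reporter activation read as fluorescence after 2 h with LiveBLAzer B/G FRET substrate at room temperature.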

[17] = qHTS assay for small molecules that induce genotoxicity in human embryonic kidney cells expressing luciferase-tagged ATAD5 (AID 651632); note: nearly all actives have a fitted effect of over 15% in size
Procedure, shortened: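 HEK293T cells carrying luciferase-tagged ATAD5 were given compound or DMSO vehicle and incubated 16 hr at 37C, 5% CO2. Luciferase activity was read after 30 min at room temperature with Amplite; a rise signals genotoxic stress.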

[18] = biological target: Glucocorticoid receptor (Homo sapiens) (UniProt P04150); experiment: qHTS assay to identify small molecule antagonists of the glucocorticoid receptor (GR) signaling pathway (AID 720692; active = well fitted inhibition curve with a large enough effect in the signal ratio in the repeat runs, not every such curve was filed as active; the % refers to the signal ratio)
Procedure, shortened: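 GR-bla HeLa cells carrying a GRE-driven beta-lactamase reporter received compound after 4 h plating, then dexamethasone (5 nM final). After 18 h at 37C, the FRET substrate was loaded for 2 h at room temperature and fluorescence read.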

[19] = qHTS assay for small molecule disruptors of the mitochondrial membrane potential (AID 720635)
Procedure, shortened: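 HepG2 cells (2,000/well) attached overnight at 37C, then took compound for 1 hr at 37C, 5% CO2. Mito-MPS dye was added for 30 min; fluorescence was read at 490/535 nm (monomers) and 540/590 nm (aggregates).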

[20] = qHTS assay for small molecules that induce genotoxicity in human embryonic kidney cells expressing luciferase-tagged ATAD5 - cell viability (AID 651634; calls by dose curve; note: nearly all actives have a fitted effect of over 25% in size)
Procedure, shortened: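 HEK293T cells carrying luciferase-tagged ATAD5, 2,000 cells/well, exposed to compound for 15.5 hr at 37C. Viability read as live-cell protease activity by CellTiter-Fluor fluorescence after 30 min at 37C.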

Measured: Potency

CN(C)CCC(c1ccc(Cl)cc1)c1ccccn1 (configuration not stated)
not listed: [17] | [18] | [19] | [20]
inactive: all other assays above

FC(F)(F)c1ccc(Cl)c(Cl)c1
not listed: [6] | [15] | [19] | [20]
inactive: all other assays above

O=S(=O)(O)c1ccc2ccccc2c1
not listed: [15] | [16] | [18] | [20]
inactive: all other assays above

CSCCC=O
not listed: [7] | [15] | [18] | [20]
inactive: all other assays above

CC(C)(N)CO
not listed: [18] | [20]
inactive: all other assays above

CCCCCCCC(=O)OC
not listed: [7] | [13] | [16] | [18] | [20]
inactive: all other assays above

O=c1[nH]c(=O)n([C@H]2CCCO2)cc1F
not listed: [7] | [15] | [16] | [17] | [18] | [19] | [20]
inactive: all other assays above

CC1=CC(=O)NS(=O)(=O)O1
not listed: [1] | [13] | [15] | [17] | [19]
inactive: all other assays above

CCCCCC1=CCCC1=O
not listed: [1] | [13]
inactive: all other assays above

C=C(C)C(=O)Nc1ccc(Cl)c(Cl)c1
not listed: [1] | [3] | [13] | [16] | [18] | [19]
inactive: all other assays above

CCCCCCCCC/C=C/CC1CC(=O)OC1=O (configuration not stated)
not listed: [1] | [6] | [17] | [18] | [19]
inactive: all other assays above
